Pf growth 96h: Primary qHTS for delayed death inhibitors of the malarial parasite plastid, 96 hour incubation. P. falciparum luciferase reporter growth, 96 h. Potency, µM (highest dose often 28.7 µM), most hits filed as inhibitors. hit rate 6.9% among 320,000
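Plates of compound plus infected erythrocytes (2% hematocrit, 0.05% parasitemia final) incubate 96 hours, 37 C, 5% CO2. Detection reagent added; reduced luminescence from the parasites' luciferase reporter flags inhibition.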
Pf growth 48h: Primary qHTS for delayed death inhibitors of the malarial parasite plastid, 48 hour incubation; P. falciparum luciferase growth in erythrocytes, 48 h; Potency, µM (doses to about 28.7 µM), hits mostly inhibitors; hit rate 5.9% among 310,000
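In quantitative HTS format, infected erythrocytes bearing luciferase-reporter parasites were treated for a single generation at 37 C. Luminescence after adding detection reagent served as the growth measure.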
Shiga toxin inh: A qHTS for Small Molecule Inhibitors of Shiga Toxin | Vero cells, Shiga toxin protein synthesis inhibition reporter | hit rate 9.2% among 290,000 | AID 2315, 2010 | inhibition, % at 38.7 µM; in the data active = inhibition mostly above about 28%, no sharp cut-off; inactive = mostly below about 43%
LmPK inh: qHTS Assay for Inhibitors of Leishmania Mexicana Pyruvate Kinase (LmPK) | purified LmPK, Kinase-Glo ATP luminescence, 1 h | AID 1721, 2009 | hit rate 0.37% among 290,000 | Potency, µM (series often up to 57.5 µM), most hits filed as inhibitors
Target sequence (Q27686 whole entry, looked up): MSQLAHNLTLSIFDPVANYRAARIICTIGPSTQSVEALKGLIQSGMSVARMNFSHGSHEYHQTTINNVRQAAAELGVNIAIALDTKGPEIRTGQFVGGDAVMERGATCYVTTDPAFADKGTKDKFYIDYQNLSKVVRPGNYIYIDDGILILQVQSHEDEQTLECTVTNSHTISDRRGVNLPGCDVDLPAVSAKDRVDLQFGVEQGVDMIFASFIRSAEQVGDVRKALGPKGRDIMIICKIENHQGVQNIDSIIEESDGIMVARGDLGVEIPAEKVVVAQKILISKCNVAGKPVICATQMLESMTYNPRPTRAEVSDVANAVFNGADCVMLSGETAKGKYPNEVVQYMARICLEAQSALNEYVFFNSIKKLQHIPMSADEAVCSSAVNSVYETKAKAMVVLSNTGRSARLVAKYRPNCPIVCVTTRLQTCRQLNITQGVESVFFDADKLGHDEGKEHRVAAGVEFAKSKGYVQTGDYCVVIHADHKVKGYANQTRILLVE
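Pyruvate kinase activity monitored as ATP production (luciferase luminescence). Conditions: 0.1 nM enzyme, 0.5 mM PEP, 0.1 mM ADP, 1 h, RT; normalized against uninhibited and no-enzyme wells.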
CHX counter: Cycloheximide Counterscreen for Small Molecule Inhibitors of Shiga Toxin | cell reporter, cycloheximide protein synthesis inhibition counterscreen | max response, % | hit rate 12% among 300,000 | AID 2314, 2010; in the data active = max response mostly above about 13%, no sharp cut-off; inactive = mostly below about 14%; also: read at 38.3 µM for the half of the compounds with a filed dose
Each line names hits and unclear results; the compound was inactive in the other large screens. A selection: hits, their analogues and other compounds. The true share with any hit is near 22%. Unless noted, calls follow the shape of the dose curve; as a rule, active = well fitted inhibition curve with a large enough effect; inconclusive = small, poorly fitted or top-dose-only effect, or another doubt; inactive = no such curve, though single readings can be large or run the other way.

COc1ccc2nc(NC(=O)c3cccc(-c4cc5ccccc5oc4=O)c3)sc2c1	Pf growth 96h 4.65µM, Pf growth 48h inconclusive, Shiga toxin inh 43.1, CHX counter 34.1
O=C(NCCCN1CCCC1=O)c1cccc(S(=O)(=O)N2CCN(c3ccccc3)CC2)c1	Pf growth 96h inconclusive
CCN(CC(=O)Nc1ccccc1OC)CC(=O)Nc1c(Cl)ccc(C)c1Cl	Pf growth 96h inconclusive, Pf growth 48h inconclusive
Cc1nn(-c2ccccc2)c(C)c1NC(=O)COc1ccc(Br)cc1Cl	Pf growth 96h inconclusive
CNc1ncnc(Sc2ccc(Cl)cc2)c1[N+](=O)[O-]	Pf growth 48h 9.28µM
O=C(Nc1ccc2ncccc2c1)c1ccccc1Br	Shiga toxin inh 41.4, CHX counter 37.7
COc1cccc(NC(=O)CN(C)C(=O)c2oc3c(ccc4ccccc43)c2C)c1	Pf growth 96h 0.233µM, Pf growth 48h 0.262µM (no result: Shiga toxin inh, LmPK inh, CHX counter)
COc1ccc(/C=N/NC(=O)c2ccn[nH]2)cc1CSc1ccccn1	Shiga toxin inh 75, CHX counter 65
CCC1Oc2ccc(C)cc2N(CC(=O)N2CCOCC2)C1=O (centres undefined)	Pf growth 96h inconclusive
N/C(=N\OC(=O)C(c1ccccc1)c1ccccc1)c1cccnc1	Pf growth 96h 10.4µM, Pf growth 48h inconclusive
COc1cc(C(=O)Nc2nc3ccccc3s2)ccc1OCc1c(C)noc1C	Pf growth 96h inconclusive, Pf growth 48h 12µM, CHX counter 18
O=c1oc2cc(OCCO)ccc2c2c1CCCC2	none
O=C1CSc2ccc(C(=O)O)cc2N1	Pf growth 96h 11.7µM
O=C(CSc1ccc2nnc(-c3ccc(Cl)cc3)n2n1)N1CCc2ccccc21	none
Cc1ccc(C(=O)C[n+]2cc(-c3ccc(C)cc3)n3c2CCCCC3)cc1	Pf growth 96h 0.41µM, Pf growth 48h 0.41µM
CCCCc1ccc(NC(=S)N2CCN(C)CC2)cc1	Pf growth 96h inconclusive, CHX counter 20
FC(F)(F)c1nnc2c(Sc3ccccc3)nc3ccccc3n12	CHX counter 28.2
Cc1ccc(NC(=O)Cn2nnc(-c3ccc4c(c3)OCO4)n2)cc1F	none
CCOc1ccc(-c2noc(COC)n2)cc1OC	Pf growth 96h inconclusive, CHX counter 21
O=c1c(-c2ccc3c(c2)OCCO3)coc2cc(OC3OC(CO)C(O)C(O)C3O)ccc12 (centres undefined)	Shiga toxin inh 54, CHX counter 40
Cc1csc(NC(=O)Cc2c(F)cccc2Cl)n1	CHX counter 35 (no result: Shiga toxin inh)
O=C(CSc1nc(=O)n2ccccc2n1)NCc1ccccc1Cl	Pf growth 48h inconclusive (no result: Shiga toxin inh, LmPK inh, CHX counter)
Fc1ccc(NC(=S)Nc2cc(-c3ccccc3)[nH]n2)cc1Cl	Pf growth 48h 10.4µM
COC(=O)c1ccn(CC(=O)NC2CCCCC2)n1	none
O=C(CSc1nnc(-c2ccncc2)o1)c1ccc2c(c1)OCCO2	none
O=C(O)c1ccccc1N/C=C\[N+](=O)[O-]	Pf growth 96h inconclusive
COC(=O)CCCC(=O)NCC1(N(C)Cc2ccccc2)Cc2ccccc2C1	Pf growth 96h inconclusive
Cc1cc(C)c2c(N)c(C(=O)Nc3ccc(C)c(C)c3)sc2n1	Shiga toxin inh 123.7, CHX counter 32.9
O=C(NC12CC3CC(CC(C3)C1)C2)c1ccc([N+](=O)[O-])cc1	none
CSc1ccccc1NC(=O)CN(C)C(=O)C1CC(=O)N(C(C)c2ccccc2)C1 (centres undefined)	Pf growth 48h inconclusive (no result: Shiga toxin inh, LmPK inh, CHX counter)
CN(C)CCn1cnc2c(c1=N)C(c1ccccc1)c1ccc3ccccc3c1O2 (centres undefined)	Pf growth 96h 5.22µM, Pf growth 48h 5.22µM

High-throughput results: PubChem BioAssay, National Center for Advancing Translational Sciences (NCATS)
